We go through 14 compounds from PubChem BioAssay.

A short description of experiment [1]: small molecules captured by biotinylated probe aFSTL3 – biochemical, small-molecule microarray, fluorescence 635/667, stem cell growth factor project, primary screen (AID 1064).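 Also: measures binding of the biotinylated anti-FSTL3 antibody to printed compounds.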 As to conditions: higher = more signal.
Experiment [2] is described as follows: binders from COS7 lysate, DM2A8 probe, primary screen, torsin A project, cell lysate, small-molecule microarray, fluorescence 635/667 (AID 1065). As to conditions: higher = more signal, COS7 lysate expressing mutant human TOR1A.
The nature of experiment [3]: small molecules captured by biotinylated probe aFGF2 – biochemical, small-molecule microarray, fluorescence 635/667, stem cell growth factor project, primary screen (AID 1067).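 Also: measures binding of biotinylated aFGF2 protein to printed compounds on slides; z-score merges feature fluorescence and signal-to-noise across triplicate slides.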 As to conditions: higher = more signal.
Experiment [4] is described as follows: small molecules captured by biotinylated probe aFGF10 – biochemical, small-molecule microarray, fluorescence 635/667, stem cell growth factor project, primary screen (AID 1071).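 Also: score merges 667 nm spot intensity and signal to noise from triplicate slides.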 As to conditions: higher = more signal.
The target in experiment [5] is Neurogenic locus notch homolog protein 2 (Homo sapiens) (UniProt Q04721). The experiment can be described thus: small molecules binding Notch2 protein – biochemical, small-molecule microarray, 635 nm fluorescence, stem cell growth factors, primary screen (AID 1073). As to conditions: higher = more signal.
Chain of Neurogenic locus notch homolog protein 2 (Homo sapiens) (Q04721 whole entry, looked up, canonical isoform): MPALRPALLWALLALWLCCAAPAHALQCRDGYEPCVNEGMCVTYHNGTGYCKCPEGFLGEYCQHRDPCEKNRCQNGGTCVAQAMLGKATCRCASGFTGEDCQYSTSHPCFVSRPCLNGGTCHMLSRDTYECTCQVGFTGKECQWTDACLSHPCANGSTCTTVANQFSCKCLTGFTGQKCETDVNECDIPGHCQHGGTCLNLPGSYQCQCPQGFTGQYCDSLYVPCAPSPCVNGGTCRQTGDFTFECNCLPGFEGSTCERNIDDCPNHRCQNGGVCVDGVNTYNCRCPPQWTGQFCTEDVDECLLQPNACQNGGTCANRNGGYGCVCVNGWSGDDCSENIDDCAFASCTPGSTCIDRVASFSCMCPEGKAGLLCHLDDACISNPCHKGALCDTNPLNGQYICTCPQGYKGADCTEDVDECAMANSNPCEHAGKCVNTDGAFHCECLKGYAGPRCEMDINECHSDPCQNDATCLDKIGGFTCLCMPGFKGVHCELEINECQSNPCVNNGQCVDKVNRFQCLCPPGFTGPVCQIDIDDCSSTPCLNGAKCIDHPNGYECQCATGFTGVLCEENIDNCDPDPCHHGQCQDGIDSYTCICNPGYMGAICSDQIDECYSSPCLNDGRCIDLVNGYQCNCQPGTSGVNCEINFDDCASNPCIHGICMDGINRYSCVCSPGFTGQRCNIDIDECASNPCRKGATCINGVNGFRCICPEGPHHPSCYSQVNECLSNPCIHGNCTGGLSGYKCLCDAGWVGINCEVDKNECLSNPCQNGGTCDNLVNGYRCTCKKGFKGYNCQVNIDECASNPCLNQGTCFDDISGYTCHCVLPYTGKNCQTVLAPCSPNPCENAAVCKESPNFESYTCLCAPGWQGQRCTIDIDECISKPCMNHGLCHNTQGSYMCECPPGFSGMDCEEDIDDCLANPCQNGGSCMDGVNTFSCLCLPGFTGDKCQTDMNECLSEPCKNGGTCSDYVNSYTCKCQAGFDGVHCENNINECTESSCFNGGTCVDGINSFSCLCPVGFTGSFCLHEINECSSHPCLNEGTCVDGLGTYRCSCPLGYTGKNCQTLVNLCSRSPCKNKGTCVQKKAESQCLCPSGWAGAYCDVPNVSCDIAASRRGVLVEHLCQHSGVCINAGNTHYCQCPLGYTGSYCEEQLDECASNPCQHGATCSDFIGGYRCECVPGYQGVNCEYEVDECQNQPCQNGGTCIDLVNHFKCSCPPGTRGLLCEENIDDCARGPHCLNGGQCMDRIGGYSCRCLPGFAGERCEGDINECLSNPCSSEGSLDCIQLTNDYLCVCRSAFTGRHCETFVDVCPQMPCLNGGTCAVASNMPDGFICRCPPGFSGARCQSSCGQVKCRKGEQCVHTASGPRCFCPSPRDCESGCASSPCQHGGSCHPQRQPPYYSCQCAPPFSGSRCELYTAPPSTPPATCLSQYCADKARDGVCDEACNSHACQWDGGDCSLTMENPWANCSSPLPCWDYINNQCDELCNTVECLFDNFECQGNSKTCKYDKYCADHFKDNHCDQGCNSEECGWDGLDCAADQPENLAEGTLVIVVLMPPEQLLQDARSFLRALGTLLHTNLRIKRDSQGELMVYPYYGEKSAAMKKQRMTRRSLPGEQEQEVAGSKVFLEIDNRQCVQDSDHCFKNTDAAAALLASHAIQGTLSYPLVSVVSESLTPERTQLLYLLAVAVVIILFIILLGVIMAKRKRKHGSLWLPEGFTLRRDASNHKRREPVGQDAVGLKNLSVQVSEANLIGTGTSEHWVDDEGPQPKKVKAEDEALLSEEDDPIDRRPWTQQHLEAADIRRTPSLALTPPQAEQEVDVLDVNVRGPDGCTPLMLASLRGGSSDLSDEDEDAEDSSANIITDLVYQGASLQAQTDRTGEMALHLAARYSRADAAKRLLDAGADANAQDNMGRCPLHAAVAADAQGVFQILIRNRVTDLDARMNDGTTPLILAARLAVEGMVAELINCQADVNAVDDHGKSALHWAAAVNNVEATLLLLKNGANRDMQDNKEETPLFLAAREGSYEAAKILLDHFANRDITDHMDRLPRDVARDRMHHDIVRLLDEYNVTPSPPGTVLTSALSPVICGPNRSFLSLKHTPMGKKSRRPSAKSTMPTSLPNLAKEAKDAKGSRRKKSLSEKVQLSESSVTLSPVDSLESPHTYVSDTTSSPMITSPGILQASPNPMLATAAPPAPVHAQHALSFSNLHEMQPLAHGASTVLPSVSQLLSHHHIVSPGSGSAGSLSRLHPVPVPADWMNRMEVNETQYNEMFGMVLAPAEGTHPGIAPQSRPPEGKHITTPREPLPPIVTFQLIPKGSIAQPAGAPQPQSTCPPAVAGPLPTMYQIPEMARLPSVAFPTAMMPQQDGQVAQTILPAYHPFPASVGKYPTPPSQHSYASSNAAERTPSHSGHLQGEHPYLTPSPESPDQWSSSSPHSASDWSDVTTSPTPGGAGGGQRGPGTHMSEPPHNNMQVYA
The target in experiment [6] is Pro-neuregulin-1, membrane-bound isoform (Homo sapiens) (UniProt Q02297). The experiment can be described thus: small molecules binding neuregulin-1 protein – biochemical, small-molecule microarray, fluorescence 635/667, psychiatric disease protein project, primary screen (AID 1075).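 Also: score combines 667 nm spot fluorescence with signal to noise.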 As to conditions: NRG1 binding, 635 nm fluorescence, higher = more signal.
Chain of Pro-neuregulin-1, membrane-bound isoform (Homo sapiens) (Q02297 whole entry, looked up, the tested form may be a part, canonical isoform): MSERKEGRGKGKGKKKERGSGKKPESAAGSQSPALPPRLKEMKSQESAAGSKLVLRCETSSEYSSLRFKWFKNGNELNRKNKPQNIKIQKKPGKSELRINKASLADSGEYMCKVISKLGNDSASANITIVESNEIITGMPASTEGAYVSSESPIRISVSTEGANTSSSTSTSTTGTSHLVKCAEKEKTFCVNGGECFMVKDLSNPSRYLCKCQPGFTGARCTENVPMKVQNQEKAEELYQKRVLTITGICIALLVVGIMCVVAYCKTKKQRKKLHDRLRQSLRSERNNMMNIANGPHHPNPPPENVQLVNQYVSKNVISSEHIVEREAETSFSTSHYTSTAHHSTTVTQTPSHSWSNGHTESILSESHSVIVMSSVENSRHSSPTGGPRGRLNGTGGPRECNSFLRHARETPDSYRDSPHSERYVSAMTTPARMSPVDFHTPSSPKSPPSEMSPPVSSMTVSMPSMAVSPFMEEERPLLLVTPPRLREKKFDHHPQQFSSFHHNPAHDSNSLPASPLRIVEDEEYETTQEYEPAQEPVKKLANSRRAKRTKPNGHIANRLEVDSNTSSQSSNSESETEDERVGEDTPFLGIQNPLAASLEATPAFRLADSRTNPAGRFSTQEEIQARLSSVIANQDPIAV
Experiment [7] relates to Neuregulin-1 EGF-like domain. Nature of the experiment: small molecules binding NRG1 EGF domain – biochemical, small-molecule microarray, 635 nm fluorescence, primary screen (AID 1081).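 Also: binding of the protein to compounds printed on small-molecule microarray slides.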 As to conditions: higher = more signal.
A short description of experiment [8]: FRG1 expression reporter modulators in myotubes – cell-based, C2C12 myotubes, firefly/Renilla luciferase, luminescence, FRG1 inhibition for FSHD, primary screen (AID 1084). As to conditions: FRG1 promoter luciferase, higher = more signal, called active from +8 up or from −8 down.
The nature of experiment [9]: small molecules captured by biotinylated probe aFST – biochemical, small-molecule microarray, fluorescence 635/667, stem cell growth factor project, primary screen (AID 1086).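 Also: score merges 667 nm fluorescence with signal-to-noise of each printed compound spot.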 The conditions noted are these: higher = more signal.
A short description of experiment [10]: binders of probe aHhip on microarray, primary screen, stem cell growth factor project, biochemical, small-molecule microarray, fluorescence 635/667 (AID 1087).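 Also: score merges spot fluorescence at 667nm with spot signal to noise ratio.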 As to conditions: higher = more signal.

Calls of active or inactive are those of the source.

Take `CCC(=O)[C@]12O[C@@]3([C@@H]4C(=O)OCC[C@@H]41)N(CC)C(C)=C(C(=O)OC)[C@@H](c1ccccc1)N3C2=O`: the composite z-score in experiment [1] is 0.162; in [2], -0.337; in [3] it was -0.116; in experiment [4] it was 0.0911; in experiment [5], -0.925; in [6] it was 0.0983. The composite z-score in experiment [7] is 0.966; in experiment [9], -0.255; in experiment [10], 0.176. In addition, the z-score in experiment [8] was -0.13 (inactive).
`Cc1ccc(N2C(=O)c3ccccc3[C@](C)(C(=O)NCC(C)C)[C@@H]2c2ccc(CO)cc2)nc1`: the composite z-score was 0.572 in experiment [1]; -0.48 in experiment [2]; 0.0988 in experiment [3]; -0.662 in [4]; -1.02 in experiment [5]; -1.05 in [6]. In addition, the composite z-score in experiment [7] was 1.4; in experiment [9], -0.542; in [10] it was 0.74. The z-score in experiment [8] was 0.613 (inactive).
Take `C[C@H]1NC(=O)[C@@H](C)NC(=O)[C@@]23C(=O)N[C@@H](Cc4ccccc4)C2[C@H](C)[C@@]2(C)O[C@H]2C3/C=C/C/C=C\CNC1=O` (stereo not given in full): the composite z-score was -0.372 in [1]; -0.0794 in [2]; -0.083 in experiment [3]; -0.167 in experiment [4]; -0.269 in [5]; 0.631 in experiment [6]. For the same compound, the composite z-score in [7] is 0.812; in [9], -0.41; in experiment [10], -0.34. Besides, in experiment [8], the z-score was 0.0028 (inactive).
Consider `Cc1ccc(S[C@]2(C(=O)NCCCN(C)C)CC(=O)N(C3CCCCC3)[C@@H]2c2ccc(CO)cc2I)cc1`, for which the composite z-score was 1.93 in experiment [1]; -0.697 in experiment [2]; -0.113 in [3]; -0.546 in experiment [4]; -0.197 in [5]; 0.266 in [6]. In addition, the composite z-score is 0.942 in experiment [7], 0.235 in experiment [9] and -0.0645 in [10]. Besides, in experiment [8], the z-score was -1.31 (inactive).
Turning to `O=C1OCC=C[C@H]2OC34C=CCN(Cc5ccccc5)C(=O)[C@H]3N(CCCCCO)C(=O)[C@@H]4[C@@H]12` (stereo not given in full), the composite z-score in experiment [1] is 1.67; in experiment [2], -0.0288; in [3] it was -0.187; in experiment [4], -0.179; in [5], -1.38; in [6], 1.13. In addition, the composite z-score is 0.631 in experiment [7], -0.594 in experiment [9] and -0.216 in experiment [10]. In addition, in experiment [8], the z-score is 0.443 (inactive).
As to `Cc1ccc(S[C@]2(C(=O)NC(C)C)CC(=O)N(C3Cc4ccccc4C3)[C@@H]2c2ccc(CO)cc2)cc1`, the composite z-score in [1] was -0.796; in experiment [2], 0.172; in experiment [3], -0.148; in experiment [4], 0.301; in experiment [5] it was -0.586; in experiment [6] it was 1.42. Besides, the composite z-score in [7] is 0.62; in experiment [9] it was -0.554; in experiment [10] it was -0.292. For the same compound, in experiment [8], the z-score is -2.74 (inactive).
Take `COCCOC(=O)N1C(=O)[C@@]2(c3cc(C#CCNC(N)=O)ccc31)[C@H](c1ccc(OCCO)cc1)N1[C@H](c3ccccc3)[C@H](c3ccccc3)OC(=O)[C@H]1[C@@H]2C(=O)Nc1nc2ccccc2s1`: the composite z-score in experiment [1] was 1.02; in experiment [2] it was 0.208; in [3], -0.0399; in experiment [4], 0.371; in experiment [5] it was -0.97; in experiment [6], 0.396. The composite z-score in experiment [7] was -0.757; in experiment [9] it was 0.98; in experiment [10] it was 0.136. In addition, the z-score in experiment [8] was 3.98 (inactive).
With `C=CCC(OC(C)=O)[C@@H]1[C@@H](N(Cc2cccc3ccccc23)C(=O)c2ccc(C)cc2)c2cc(OCCCO)ccc2N1C(=O)c1ccc(-c2ccccc2)cc1` (stereo not given in full), the composite z-score in experiment [1] is 0.115; in experiment [2] it was 0.529; in experiment [3], -0.0753; in experiment [4], 0.255; in [5] it was -0.169; in experiment [6], 0.0808. Besides, the composite z-score in experiment [7] was -0.173; in experiment [9], 0.159; in [10], -0.335. Moreover, the z-score in experiment [8] was -2.1 (inactive).
As for `C=CCOC(=O)[C@@H]1[C@H]2C(=O)O[C@H](c3ccccc3)[C@H](c3ccccc3)N2[C@H](c2ccc(OCCOC(=O)[C@H]3C[C@H]4C(=O)N[C@@H](CCCCNC(C)=O)C(=O)N4[C@H]3c3ccc(O)cc3)cc2)[C@@]12C(=O)Nc1ccc(I)cc12`, the composite z-score in [1] was -0.583; in experiment [2], 0.242; in [3], 0.0435; in experiment [4], 0.536; in experiment [5], 0.5; in experiment [6] it was 1.24. Moreover, the composite z-score in experiment [7] is 1.17; in experiment [9], -0.0007; in [10], 0.158. For the same compound, the z-score in [8] is 0.46 (inactive).
For `C[C@]1(C(=O)NCc2ccccc2)c2ccccc2C(=O)N(Cc2cc(C(F)(F)F)cc(C(F)(F)F)c2)[C@H]1c1ccc(CO)cc1`, the composite z-score was found to be 0.158 in experiment [1]; 1.05 in [2]; 0.168 in [3]; 0.149 in experiment [4]; 1.04 in [5]; 0.196 in experiment [6]. In addition, the composite z-score was 1.23 in experiment [7], 0.185 in experiment [9] and -0.359 in [10]. Besides, the z-score in [8] is -1.65 (inactive).
Turning to `CCCC=C(CCC)[C@@H](NC(=O)c1ccccc1)c1ccccc1`, the composite z-score in experiment [1] was 0.969; in [2] it was -0.239; in experiment [3], -0.0392; in experiment [4] it was -0.41; in experiment [5] it was -0.028; in experiment [6], -0.806. In addition, the composite z-score was -0.943 in [7], 0.636 in [9] and 0.304 in experiment [10]. The z-score in experiment [8] was -0.788 (inactive).
On to `COCCOC(=O)N1C(=O)[C@@]2(c3cc(C#CC4=CCCCC4)ccc31)[C@H](C(=O)NC[C@H](O)c1ccccc1)[C@H]1C(=O)O[C@H](c3ccccc3)[C@H](c3ccccc3)N1[C@@H]2c1ccc(OCCO)cc1`, for which the composite z-score was -0.409 in experiment [1]; 0.782 in experiment [2]; -0.0566 in [3]; 0.478 in [4]; 1.26 in [5]; 1.12 in [6]. For the same compound, the composite z-score was 1.26 in experiment [7], 0.575 in experiment [9] and -0.0645 in experiment [10]. In experiment [8], the z-score was 0.916 (inactive).
As for `C=C(COC)/C(=C/C[C@@H](OC(C)=O)c1cccc(OCCO)c1)c1cc(C(=O)OC)ccc1OC`, the composite z-score is 0.0462 in experiment [1]; 0.361 in experiment [2]; -0.103 in experiment [3]; 0.396 in experiment [4]; -0.0821 in experiment [5]; -0.582 in experiment [6]. Also, the composite z-score in experiment [7] was 0.597; in experiment [9], 0.105; in experiment [10] it was 0.0274. Further, the z-score in experiment [8] was -0.637 (inactive).
As to `CC1CC/C=C\[C@H]2OC34C=CCN(Cn5nnc6ccccc65)C(=O)[C@H]3N(C(C)CO)C(=O)[C@@H]4C2C(=O)O1` (stereo not given in full), the composite z-score in [1] was -0.0303; in experiment [2] it was -1.38; in experiment [3], -0.171; in [4], -0.282; in experiment [5] it was -0.64; in experiment [6], 1.86. The composite z-score in [7] was 0.3; in experiment [9], -0.134; in experiment [10] it was 0.0373. Further, the z-score in [8] was -0.389 (inactive).
